Only some compounds are listed: those with a hit (about 2.1% of all), similar ones and a draw of the others.
FUS yeast rescue = qHTS for Suppressors of FUS Proteinopathy: Primary screen using FUS-linked yeast assay; S. cerevisiae FUS-expressing, growth rescue, OD600, 24 h; 390,000 tested, 0.24% active; Potency, µM (highest dose often 76.6 µM), usual class: activators;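 further: plate controls were DMSO vehicle for no effect and reference control for full effect; nearly all actives have a fitted effect of over 55% in size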
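Steps: raffinose overnight preculture; dilution to OD 0.005 in 2% galactose minimal medium; compound addition (concentration series); 24hr at 30C, 99% humidity; absorbance read at 600 nm.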
aSyn rescue = qHTS of alpha-syn Inhibitors; Yeast expressing alpha-synuclein, growth rescue, BacTiter-Glo, 24 h; Potency, µM (doses to about 46.1 µM), inactives show at the highest dose growth rescue (activation), usual class: activators; 370,000 tested, 0.14% active; AID 652106, 2013; further: % of control where 0% means no effect; nearly all actives have a fitted effect of over 65% in size
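Readout is rescue of growth in alpha-synuclein-expressing yeast, so inhibitors of toxicity appear as activators. Growth after 24 hr at 30 deg C in galactose medium is quantified by luminescence.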
Abeta rescue = qHTS for compounds that reverse cellular toxicity of Amyloid beta (A-beta) peptide in yeast: Primary Screen; yeast expressing A-beta42, growth rescue, OD600, 48 h; response scale: 0% DMSO, 100% iron-clioquinol control; Potency, µM (series often up to 46.1 µM), most hits filed as activators; 410,000 tested, 0.063% active; AID 1347071, 2019; further: nearly all actives have a fitted effect of over 55% in size
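Growth rescue measured by 600 nm absorbance after 48 h yeast culture at 30 C with compound. Values normalized between DMSO and an equimolar ferric chloride plus clioquinol control.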
PTAP TSG101 blk = qHTS Assay for Iinhibitors of HIV-1 Budding by Blocking the Interaction of PTAP/TSG101; Potency, µM (top dose mostly 115 µM), without a hit: at the top dose activity change, negative = inhibition, usual class: inhibitors; Fluorescence polarization, FITC-PTAP peptide / Tsg101 binding; Tumor susceptibility gene 101 protein (Homo sapiens), Q99816; 340,000 tested, under 10 active; active means well fitted inhibition curve with a large enough effect in the main read-out, with a control signal flat, not every such curve was filed as active; inconclusive means small, poorly fitted or top-dose-only effect, or effect the other way, or a change in a side signal; inactive means no such curve, though single readings can be large or run the other way; further: % of control where 0% means no effect
Target sequence (Q99816 whole entry, looked up): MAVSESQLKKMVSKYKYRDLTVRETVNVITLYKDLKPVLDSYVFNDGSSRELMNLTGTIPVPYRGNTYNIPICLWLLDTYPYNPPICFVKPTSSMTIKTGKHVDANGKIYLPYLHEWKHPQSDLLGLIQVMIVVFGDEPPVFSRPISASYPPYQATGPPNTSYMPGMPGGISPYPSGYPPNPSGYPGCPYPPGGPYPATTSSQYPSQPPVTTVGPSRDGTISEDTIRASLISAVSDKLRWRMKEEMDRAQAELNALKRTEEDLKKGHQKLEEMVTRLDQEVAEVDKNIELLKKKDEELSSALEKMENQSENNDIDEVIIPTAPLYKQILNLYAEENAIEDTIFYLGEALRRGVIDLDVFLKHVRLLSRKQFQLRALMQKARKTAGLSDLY
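Fluorescence polarization binding of Tsg101 binding domain (10 uM final) to FITC-labeled PTAP peptide (50 nM final) in HEPES pH 7.5 buffer with NaCl, Tween 20, EDTA, TCEP. Compounds added before peptide; binding 20 min at RT.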
TDP-43 yeast inh = qHTS of TDP-43 Inhibitors | TDP-43 expressing yeast growth rescue, BacTiter-Glo, 24 h | Potency, µM (titrated, usually from 46.1 µM), for the others: at the highest dose growth rescue (activation), actives largely listed as activators | 410,000 tested, 1.8% active | AID 652104, 2013; further: % of control where 0% means no effect; nearly all actives have a fitted effect of over 50% in size
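Growth rescue of TDP-43-toxic yeast measured as ATP luminescence (BacTiter-Glo). Cells grown to mid-log in raffinose, induced in galactose at OD600=0.02, exposed to compound 24 hr at 30 deg C.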
Active calls of the source: *; i = inactive; ? = inconclusive; · = no result shown; [ ] = another dose, or the depositor's remark. Unless noted, the call rests on the fitted dose curve; in most records, active means well fitted curve in the direction sought with a large enough effect; inconclusive means small, poorly fitted or top-dose-only effect, or another doubt; inactive means no such curve, though single readings can be large; an effect the other way counts as inactive or inconclusive. Potency means the concentration at half of the fitted maximal effect.

SMILES | FUS yeast rescue | aSyn rescue | Abeta rescue | PTAP TSG101 blk | TDP-43 yeast inh
c1ccc(N2CCN(c3nc4ccccc4n4cnnc34)CC2)cc1 | i | 5% | i | -4% | 35µM*
CCN(CC)C(=O)c1sc2nc(-c3ccccn3)[nH]c(=O)c2c1C | i | 7% | i | 1% | -26%
O=C(Cn1ncc2c1-c1ccccc1OC2)Nc1nc2ccccc2s1 | i | -8% | i | 0% | 14µM*
O=C1[C@H]2[C@H](C=CC[C@H]2C(=O)N2CCN(c3ccccc3)CC2)CCN1Cc1ccccc1 | i | ? | i | -7% | 28µM*
O=[N+]([O-])c1ccc(SNc2ccccc2)c([N+](=O)[O-])c1 | · | 0% | i | -2% | ?
CC1=CCC2C(=O)N(c3cccc(C(=O)NCc4ccccc4)c3)C(=O)C2C1 (centres undefined) | i | 5% | i | 0% | 1%
Cc1csc(NC(=O)CCCc2cccs2)n1 | i | -3% | i | 0% | 13%[9.22 µM]
CCCC(=O)c1ccc(N2CCN(C(=O)c3ccccc3Br)CC2)c(F)c1 | i | 0% | i | -3% | 22µM*
Cc1ccc(S(=O)(=O)N[C@@H](Cc2ccccc2)C(=O)CCl)cc1 | i | -39% | i | -5% | 3.2µM*
CCCS(=O)(=O)c1ncc(Cl)c(C(=O)N2CCN(c3ccc(OC)cc3)CC2)n1 | i | · | i | · | 14µM*
COc1ccc2ccccc2c1/C=N/Nc1ccc(Cl)c(C(=O)O)c1 | i | -12% | i | -3% | 11%
O=C(NCCc1c[nH]c2ccccc12)c1ccc(Br)o1 | · | -8% | i | -4% | 4%
CC(C)(C)c1ccc(Nc2n[nH]c3ccccc23)cc1 | ? | 6% | i | · | 35µM*
O=C(Nc1ccc2c(c1)OCO2)c1cc(C2CCCCN2C(=O)CCCc2ccccc2)on1 (centres undefined) | i | 7% | i | · | 35µM*
CCCCCc1c(O)c2ccccc2[nH]c1=O | i | -4% | i | -4% | 6%
O=C(Nc1ccc(Oc2ccccc2)cc1)C1CC1 | i | -29% | i | 0% | 5.6µM*
O=C(OCn1nnc2ccccc2c1=O)c1ccc(O)cc1 | i | ? | i | 0% | 22%[9.22 µM]
O=C(CSc1nc2sc3c(c2c(=O)n1-c1ccc(Cl)cc1)CCCC3)c1ccccc1Cl | i | · | · | · | ·
COc1ccc(CCNC(=O)c2ccc(CSc3ccc(Cl)cc3)o2)cc1OC | ? | · | · | · | 33µM*
COc1ccccc1-n1nnnc1SCC(=O)NC1CCCCC1 | i | 0% | i | -1% | -2%
CCCn1c(CC)nc([N+](=O)[O-])c1S(=O)(=O)c1ccccc1 | i | 6% | i | -7% | 25µM*
Oc1ccc2ccccc2c1/C=C/c1ccc2c(Br)cc(Br)c(O)c2n1 | · | ? | i | 1% | 16µM*
O=C(Nc1ccccc1C(=O)NCc1ccccc1)c1ccccc1Br | i | -27% | i | -1% | 17%
COc1cc2c(NC3CCN(C)CC3)nc(N3CCCN(C)CC3)nc2cc1OCc1ccccc1 | · | -11% | · | · | ·
CCCOC(=O)c1ccc(NC(=O)COC(=O)C2CCN(c3ccc(C(F)(F)F)cn3)CC2)cc1 | i | 0%[1.84 µM] | i | 3% | ?
SMILES | FUS yeast rescue | aSyn rescue | Abeta rescue | PTAP TSG101 blk | TDP-43 yeast inh
CC(C)(C)OC(=O)N1CCC(c2c(C(=O)N3CCN(c4ccc(Cl)cc4)CC3)cnn2-c2ccc(F)cc2F)CC1 | 22µM* | · | i | · | ?
O=S(=O)(Nc1ccc(N2CCOCC2)cc1)c1cc(Cl)ccc1Cl | i | 15% | i | 0% | 14µM*
COCC1CCN(Cc2c(C(=O)N3CCc4ccccc4C3)nc3ccc(Cl)cn23)C1 (centres undefined) | 7.1µM* | 8% | i | ? | 7%
COc1ccccc1NC(=O)C(=O)NCCc1csc(-c2cccc(F)c2)n1 | i | · | i | · | 10%
Cc1ccc(NS(=O)(=O)c2ccc(-c3cnc(C4CC4)o3)cc2)cc1 | i | ? | i | 0% | ?
Cc1ccccc1-c1nc2scc(CCNC(=O)c3ccco3)n2n1 | i | · | i | · | 18µM*
COc1ccc2ncc(S(=O)(=O)c3ccccc3)c(N3CCN(c4ccccc4)CC3)c2c1 | i | ? | i | -7% | 16µM*
CCc1ccc(NC(=O)c2ccc3[nH]c(C)c(C)c3c2)cc1 | i | · | i | · | -10%
Cc1nc2c(-c3ccc(F)cc3)cnn2c(N)c1-c1ccccc1 | i | -16% | i | -7% | 13µM*
O=C(CCc1cn(Cc2ccccc2F)c2ccccc12)NCc1ccc(Cl)cc1 | i | · | i | · | 17%
Cc1c(C(=O)NCc2ccco2)sc(=O)n1Cc1ccc(S(C)(=O)=O)cc1 | i | 0% | i | · | 15%
O=C(CN1CCc2ccccc21)NCc1ccc2c(c1)OCO2 | i | 15% | i | 1% | 28%
CCOc1cc(C(=O)N2CCC(CC3CC(c4ccccc4)=NO3)(C(=O)NCc3ccc(OC)cc3)CC2)cc(OCC)c1OCC (centres undefined) | 18µM* | 0% | i | -16% | 2%
Cc1c(C(=O)OC2CCCC2C)[nH]c2c1C(=O)CCC2 (centres undefined) | i | -13% | i | 1% | 20µM*
Cc1cc(C)cc(Nc2cc(C)nc3nc(-c4ccco4)nn23)c1 | i | · | i | · | ?
C=Cc1ccc(CN2C(=O)N(c3ccc(CC)cc3)S(=O)(=O)c3ccccc32)cc1 | i | · | i | · | 9%
CCOC(=O)c1sc(Nc2nc3cc4c(cc3s2)OCO4)cc1C | i | 4% | i | 0% | 19%
Oc1ccc(Nc2ccc3ccccc3c2)cc1 | i | -22% | i | -1% | 22µM*
Cc1sc2ncnc(N(C)Cc3cccs3)c2c1C | i | 12% | i | -2% | 13µM*
CC1=C(C(=O)N2CCCCCC2)CC(CC(=O)NC2CCCC2)C(=O)N1Cc1ccccc1 (centres undefined) | i | 1% | i | · | 18%
O=C(COC(=O)/C=C/c1ccc(Cl)c(Cl)c1)NC1CC1 | · | 24% | i | 1% | 10µM*
Cc1ccc(CNc2cc(C)nc3nc(-c4cccc(C)c4)nn23)cc1 | i | -4% | i | · | 20µM*
CC(=O)Nc1ccc2c(c1Br)Cc1ccccc1-2 | i | -9% | i | -10% | 18µM*
Cc1ccc(CNCc2cccn2-c2nnc(N3CCCC3)s2)cc1 | i | 2% | i | · | ?
CSc1ccccc1NC(=O)CCS(=O)(=O)c1nc(-c2ccc3c(c2)OCO3)cc(C(F)(F)F)n1 | i | -4% | i | · | 11µM*
COc1cccc(N2CCN(C(=O)Cn3c(-c4cccs4)cc4ccccc43)CC2)c1 | i | · | i | · | 24%

Compound activity from PubChem BioAssay.
